The values below come from PubChem BioAssay (EPA / NIEHS).

Molecules are shown by their SMILES. Records with an inconclusive call do not appear. Active and inactive are the calls of the source. How the source made its calls, unless noted: active means hit-call score of the fitted dose curve at least 0.9, where 1 is the maximum; inactive means score below 0.9.

The nature of experiment [1]: ACEA_ER_80hr: ACEA Biosciences xCELLigence Real-Time Cell Analysis on Estrogen Receptor Agonism for Proliferation (AID 2282667; active means hit-call score of the fitted dose curve at least 0.9, where 1 is the maximum). The following applies: T47D proliferation, impedance (xCELLigence), 80 h. The essentials:
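Real-time impedance growth kinetics of human T-47D breast cells read 80 h after dosing, gain-of-signal fitted relative to DMSO. Compounds: 1:4 serial series, top final concentration 100 uM, n = 2.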

Experiment [2] is described as follows: ATG_CRE_CIS: Attagene CIS-FACTORIAL HepG2 Assay for human cAMP Responsive Element (CRE) binding protein 3 (AID 2282926). The following applies: HepG2 CRE cis-reporter, Attagene multiplexed mRNA; actives raise or lower the signal. The essentials:
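Multiplexed transcription-unit reporters transfected into HepG2; 24 h dosing; RT-PCR/capillary electrophoresis fluorescence read-out; bidirectional fit vs DMSO.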

Experiment [3] has as its target CCAAT/enhancer-binding protein beta (Homo sapiens) (UniProt P17676). The experiment in a line: ATG_C_EBP_CIS: Attagene CIS-FACTORIAL HepG2 Assay for human CCAAT/Enhancer Binding Protein (C/EBP) beta (AID 2282927). The conditions noted are these: HepG2 Attagene cis-factorial transcription factor reporter; actives raise or lower the signal. In outline:
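Endogenous C/EBPb-driven reporter transcripts measured in transfected human HepG2 cells at 24 h via RT-PCR and capillary electrophoresis of labelled fragments. Activity fitted in both directions relative to DMSO baseline.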

Experiment [4] can be described thus: ATG_CMV_CIS: Attagene CIS-FACTORIAL HepG2 Assay for human CMV (Internal Marker) (AID 2282928).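 Further: endpoint acts as a background internal control marker rather than a target.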 The conditions noted are these: HepG2 CMV promoter reporter, transcription factor profiling; actives raise or lower the signal. The essentials: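 Cell system: HepG2, transiently transfected multiple reporter units under cis promoters. Exposure: 24 h. Detection: RT-PCR, FAM labeling, HpaI digestion, capillary electrophoresis. Analysis: bidirectional, DMSO baseline.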

Experiment [5] is described as follows: ATG_DR4_LXR_CIS: Attagene CIS-FACTORIAL HepG2 Assay for human Liver X Receptor (LXR), DR4 submotif (AID 2282929). The following applies: HepG2 Attagene DR4 cis-reporter, mRNA transcription; actives raise or lower the signal. In outline: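 The endpoint is DR4-element-driven reporter transcripts after 24 h chemical exposure of transfected HepG2 cells. These were measured via RT-PCR and capillary electrophoresis, and gain or loss of signal was fitted relative to DMSO controls.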

The target of experiment [6] is Aryl hydrocarbon receptor (Homo sapiens) (UniProt P35869). The experiment can be described thus: ATG_Ahr_CIS: Attagene CIS-FACTORIAL HepG2 Assay for human Aryl Hydrocarbon Receptor (Ahr) (AID 2282930). The following applies: HepG2 AhR cis-factorial reporter transcription; actives raise or lower the signal. The essentials: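 Reporter mRNA levels, quantified by RT-PCR and fluorescent capillary electrophoresis, reflect endogenous AhR transcriptional activity in HepG2 cells carrying transfected cis-promoter reporter constructs. Readout at 24 h post-dose; gain or loss fitted against DMSO baseline.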

Experiment [7] can be described thus: ATG_AP_1_CIS: Attagene CIS-FACTORIAL HepG2 Assay for human Activator Protein 1 (AP-1) (AID 2282931). The following applies: HepG2 Attagene cis-factorial AP-1 reporter mRNA; actives raise or lower the signal. In outline: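 Readout is reporter transcript level from endogenous transcription factor activity, quantified by RT-PCR with fluorescent primer extension and capillary electrophoresis. Transiently transfected HepG2 cells, 24 h exposure. Curves fitted both directions versus DMSO.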

Experiment [8] in a line: ATG_AP_2_CIS: Attagene CIS-FACTORIAL HepG2 Assay for human Activator Protein 2 (AP-2) (AID 2282932). The conditions noted are these: HepG2 AP-2 cis-reporter, Attagene transcription factor profiling; actives raise or lower the signal. The essentials:
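Step one: transient transfection of HepG2 with reporter transcription units. Step two: 24 h chemical exposure. Step three: RNA extraction, RT-PCR, labelled fragment analysis by capillary electrophoresis; DMSO serves as baseline.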

The target of experiment [9] is Retinoic acid receptor alpha (Homo sapiens) (UniProt P10276). The experiment in a line: ATG_DR5_RAR_CIS: Attagene CIS-FACTORIAL HepG2 Assay for human Retinoic Acid Receptor Alpha (RARE), DR5 submotif (AID 2282934). The following applies: HepG2 Attagene cis-factorial RARE DR5 reporter, mRNA; actives raise or lower the signal. In outline:
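Reporter transcripts from a DR5-regulated unit, measured via RT-PCR plus capillary electrophoresis, reflect endogenous RAR activity in transiently transfected human HepG2 liver cells. Exposure lasted 24 h; gain or loss of signal scored against DMSO.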

The target of experiment [10] is Transcription factor E2F1 (Homo sapiens) (UniProt Q01094). The experiment in a line: ATG_E2F_CIS: Attagene CIS-FACTORIAL HepG2 Assay for human E2F Transcription Factor 1 (AID 2282935). The conditions noted are these: HepG2 Attagene cis-reporter, E2F reporter RNA transcripts; actives raise or lower the signal. The essentials:
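Total RNA from 24 h-treated, reporter-transfected HepG2 cells undergoes DNase I treatment, oligo(dT) reverse transcription, PCR and 6-FAM primer extension before capillary electrophoresis.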

A short description of experiment [11]: ATG_E_Box_CIS: Attagene CIS-FACTORIAL HepG2 Assay for human Enhancer Box (E-box) (AID 2282936). The following applies: HepG2 E-box cis-reporter transcription, actives raise or lower the signal. The essentials: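 DMSO served as negative control and baseline for bidirectional fitting. Human hepatoma HepG2 cells, transiently transfected with cis-reporter constructs, were dosed 24 h; reporter mRNA read by RT-PCR and capillary electrophoresis.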

Experiment [12] in a line: ATG_M_61_CIS: Attagene CIS-FACTORIAL HepG2 Assay for M61 Transcription Factor (Internal Marker) (AID 2282937). The following applies: HepG2 Attagene CIS-FACTORIAL M61 internal marker reporter; actives raise or lower the signal. The essentials: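 Readout is reporter mRNA by RT-PCR, fluorescent primer extension and capillary electrophoresis, with gain or loss fitted relative to DMSO. Transfected HepG2 cells carrying endogenous-TF-driven cis reporters were exposed to chemicals for 24 hours.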

Experiment [13] can be described thus: ATG_EGR_CIS: Attagene CIS-FACTORIAL HepG2 Assay for human Early Growth Response 1 (EGR1) (AID 2282938). The conditions noted are these: HepG2 Attagene CIS-FACTORIAL EGR reporter mRNA; actives raise or lower the signal. In outline:
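After 24 h compound exposure, RNA from reporter-transfected HepG2 cells was reverse-transcribed, PCR-amplified, fluorescently labelled and resolved by capillary electrophoresis. EGR1 reporter transcript changes, up or down, were fitted against DMSO, reflecting endogenous transcription-factor activity.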

Experiment [14] can be described thus: ATG_M_19_CIS: Attagene CIS-FACTORIAL HepG2 Assay for M19 Transcription Factor (Internal Marker) (AID 2282939). The conditions noted are these: HepG2 Attagene CIS-FACTORIAL M19 internal marker reporter; actives raise or lower the signal. In outline: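 Internal marker readout, fitted in both directions against DMSO, from HepG2 cells carrying transfected cis-element reporter constructs; RT-PCR and capillary electrophoresis of reporter mRNA after 24 h exposure.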

Experiment [15] can be described thus: ATG_Ets_CIS: Attagene CIS-FACTORIAL HepG2 Assay for human Erythroblast Transformation Specific (ETS) (AID 2282941). The following applies: HepG2 ETS cis-reporter transcription, actives raise or lower the signal. In outline:
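After transient cis-reporter transfection, HepG2 cells receive test chemical for 24 h. Reporter mRNA levels, measured by RT-PCR and capillary electrophoresis fluorescence, are analysed bidirectionally relative to the DMSO baseline.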

Experiment [16] has as its target Hepatocyte nuclear factor 3-beta (Homo sapiens) (UniProt Q9Y261). The experiment in a line: ATG_FoxA2_CIS: Attagene CIS-FACTORIAL HepG2 Assay for human Forkhead box A2 (FOXA2) (AID 2282942). The following applies: HepG2 cis-reporter transcription factor activity, 24 h; actives raise or lower the signal. In outline: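 Endogenous transcription factor activity is captured via cis-element-driven reporter transcripts in transfected HepG2. Total RNA taken at 24 h post-dosing; labelled RT-PCR products resolved by capillary electrophoresis. Gain or loss fitted versus DMSO.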

Experiment [17] can be described thus: ATG_GATA_CIS: Attagene CIS-FACTORIAL HepG2 Assay for human GATA Binding Protein (AID 2282944). The conditions noted are these: HepG2 GATA cis-element reporter, Attagene multiplex mRNA; actives raise or lower the signal. In outline: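 Reporter transcripts from a GATA cis-regulated unit, among multiplexed reporters in transfected HepG2 cells, were measured by RT-PCR with capillary electrophoresis after 24 h dosing. Induction or loss scored relative to DMSO.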

A short description of experiment [18]: ATG_ERE_CIS: Attagene CIS-FACTORIAL HepG2 Assay for Estrogen Response Element (ERE) (AID 2282940). The following applies: HepG2 ERE cis-reporter, Attagene RNA transcript; actives raise or lower the signal. The essentials: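 After 24 h compound treatment, RNA from transfected HepG2 cells was reverse-transcribed, reporter cDNA PCR-amplified, FAM-labelled, HpaI-cut and resolved by capillary electrophoresis. ERE-driven cis reporter transcripts reflect endogenous factors; gain or loss scored against DMSO.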

The nature of experiment [19]: ATG_BRE_CIS: Attagene CIS-FACTORIAL HepG2 Assay for human Bone Morphogenetic Protein (BMP) Response Element (BRE) (AID 2282933). The following applies: HepG2 BMP response element reporter, Attagene transcription factor profiling; actives raise or lower the signal. In outline: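 Endogenous transcription factor activity read in transiently transfected HepG2 cells after 24 h chemical exposure. Bidirectional curve fitting against DMSO; readout is reporter transcript level by RT-PCR with capillary electrophoresis of labelled products.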

Experiment [20] can be described thus: ATG_FoxO_CIS: Attagene CIS-FACTORIAL HepG2 Assay for human Forkhead box O (FoxO) (AID 2282943). The following applies: HepG2 Attagene cis-reporter, FoxO element, mRNA; actives raise or lower the signal. The essentials:
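Endogenous transcription factor activity read from multiplexed cis-promoter reporter transcripts in transiently transfected HepG2, 24 h after dosing. Reporter RNA measured via RT-PCR plus capillary electrophoresis of FAM-labeled products; gain or loss relative to DMSO.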

Retinoic acid receptor alpha (Homo sapiens), sequence (P10276 whole entry, looked up): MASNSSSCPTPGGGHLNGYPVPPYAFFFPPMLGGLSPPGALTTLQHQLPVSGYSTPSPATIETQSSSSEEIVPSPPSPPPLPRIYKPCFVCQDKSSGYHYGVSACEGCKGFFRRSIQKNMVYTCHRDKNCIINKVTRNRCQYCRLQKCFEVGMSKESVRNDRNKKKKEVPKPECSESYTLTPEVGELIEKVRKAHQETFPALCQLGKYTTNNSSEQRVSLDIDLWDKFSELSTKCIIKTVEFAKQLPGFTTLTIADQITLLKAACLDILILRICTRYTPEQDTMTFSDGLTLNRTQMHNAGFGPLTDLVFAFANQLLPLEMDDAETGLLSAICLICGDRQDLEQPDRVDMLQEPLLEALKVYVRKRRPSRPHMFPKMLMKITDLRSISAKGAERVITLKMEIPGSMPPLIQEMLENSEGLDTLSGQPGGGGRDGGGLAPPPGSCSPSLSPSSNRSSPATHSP
Transcription factor E2F1 (Homo sapiens), sequence (Q01094 whole entry, looked up): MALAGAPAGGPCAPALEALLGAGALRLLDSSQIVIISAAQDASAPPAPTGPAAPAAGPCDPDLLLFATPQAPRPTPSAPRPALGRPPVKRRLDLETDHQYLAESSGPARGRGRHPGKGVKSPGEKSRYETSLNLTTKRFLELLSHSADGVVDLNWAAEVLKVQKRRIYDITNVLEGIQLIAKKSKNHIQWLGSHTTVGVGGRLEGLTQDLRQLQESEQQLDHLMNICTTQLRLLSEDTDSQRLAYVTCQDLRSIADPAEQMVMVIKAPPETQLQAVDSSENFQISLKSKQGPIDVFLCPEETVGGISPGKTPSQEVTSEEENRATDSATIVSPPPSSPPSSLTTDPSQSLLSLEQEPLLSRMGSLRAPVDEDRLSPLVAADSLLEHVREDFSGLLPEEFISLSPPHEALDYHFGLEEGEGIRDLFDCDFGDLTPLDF
Aryl hydrocarbon receptor (Homo sapiens), sequence (P35869 whole entry, looked up): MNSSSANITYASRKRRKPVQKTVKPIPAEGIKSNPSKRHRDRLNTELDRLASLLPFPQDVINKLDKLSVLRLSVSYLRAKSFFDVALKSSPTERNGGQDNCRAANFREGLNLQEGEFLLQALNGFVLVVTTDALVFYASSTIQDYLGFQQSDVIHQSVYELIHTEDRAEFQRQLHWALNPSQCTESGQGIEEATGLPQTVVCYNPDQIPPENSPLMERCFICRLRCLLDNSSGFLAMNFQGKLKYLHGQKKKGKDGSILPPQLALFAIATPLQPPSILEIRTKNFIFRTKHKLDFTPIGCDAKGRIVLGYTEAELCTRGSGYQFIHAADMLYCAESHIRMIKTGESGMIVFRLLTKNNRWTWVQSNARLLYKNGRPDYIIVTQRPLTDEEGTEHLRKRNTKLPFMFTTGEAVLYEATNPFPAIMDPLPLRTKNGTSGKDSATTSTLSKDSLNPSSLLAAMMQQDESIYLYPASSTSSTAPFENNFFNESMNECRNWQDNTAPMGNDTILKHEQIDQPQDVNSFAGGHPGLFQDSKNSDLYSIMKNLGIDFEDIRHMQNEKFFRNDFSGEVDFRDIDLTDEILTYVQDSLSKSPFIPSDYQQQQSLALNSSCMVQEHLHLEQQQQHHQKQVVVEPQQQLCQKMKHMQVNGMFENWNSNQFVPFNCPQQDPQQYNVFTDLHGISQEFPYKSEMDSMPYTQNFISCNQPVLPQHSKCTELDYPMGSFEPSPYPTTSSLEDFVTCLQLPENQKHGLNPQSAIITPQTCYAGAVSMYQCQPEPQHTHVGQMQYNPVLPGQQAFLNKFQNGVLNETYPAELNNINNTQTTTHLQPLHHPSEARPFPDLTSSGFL
CCAAT/enhancer-binding protein beta (Homo sapiens), sequence (P17676 whole entry, looked up, the tested form may be a part): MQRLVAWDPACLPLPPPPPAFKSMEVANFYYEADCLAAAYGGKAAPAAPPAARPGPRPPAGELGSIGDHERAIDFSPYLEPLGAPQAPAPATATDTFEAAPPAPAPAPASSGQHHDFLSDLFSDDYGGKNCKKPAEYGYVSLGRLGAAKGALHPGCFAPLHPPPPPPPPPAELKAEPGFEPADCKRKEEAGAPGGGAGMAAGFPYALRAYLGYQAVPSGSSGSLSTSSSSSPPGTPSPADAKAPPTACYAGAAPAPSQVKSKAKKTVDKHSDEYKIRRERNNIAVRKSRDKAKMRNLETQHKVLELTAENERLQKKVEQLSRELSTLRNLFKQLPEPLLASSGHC
Hepatocyte nuclear factor 3-beta (Homo sapiens), sequence (Q9Y261 whole entry, looked up): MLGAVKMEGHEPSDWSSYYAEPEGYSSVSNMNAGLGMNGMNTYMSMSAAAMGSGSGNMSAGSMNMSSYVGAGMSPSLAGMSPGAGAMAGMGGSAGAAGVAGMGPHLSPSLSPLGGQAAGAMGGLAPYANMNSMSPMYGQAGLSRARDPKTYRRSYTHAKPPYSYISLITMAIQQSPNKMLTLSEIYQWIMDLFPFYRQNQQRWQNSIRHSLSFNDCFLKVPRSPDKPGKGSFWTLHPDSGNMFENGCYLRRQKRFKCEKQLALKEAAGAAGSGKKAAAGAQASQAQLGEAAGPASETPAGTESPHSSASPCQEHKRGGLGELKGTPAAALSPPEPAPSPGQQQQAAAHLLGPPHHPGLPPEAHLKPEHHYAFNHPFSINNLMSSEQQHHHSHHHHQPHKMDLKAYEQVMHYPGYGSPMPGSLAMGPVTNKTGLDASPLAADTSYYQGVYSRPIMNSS

`Clc1cccnc1`: the result in experiment [1], in [2], in experiment [3], in experiment [4], in experiment [5] and in experiment [6] was inactive. Moreover, the molecule was classed as inactive in experiment [7], in [8], in experiment [9], in experiment [10], in experiment [11] and in experiment [12]. Besides, the result in [13], in experiment [14], in experiment [15], in [16] and in [17] was inactive.

As for `COC(=O)CC(C)CCC=C(C)C` (stereo unspecified), the result in experiment [1], in [2], in experiment [3], in experiment [4], in experiment [5] and in experiment [6] was inactive. Besides, the molecule was called inactive in experiment [7], in experiment [8], in experiment [9], in experiment [10], in experiment [11] and in experiment [12]. Besides, the molecule was called inactive in experiment [13], in [14], in [18], in [16] and in experiment [17].

Turning to `CN1CCN(C)CC1`, the molecule was classed as inactive in [1], in experiment [2], in [3], in [4], in experiment [5] and in experiment [6]. In addition, the call in experiment [7], in experiment [8], in [19], in experiment [10], in experiment [12] and in [13] was inactive. Further, the outcome in [14], in experiment [18], in experiment [15], in experiment [16], in experiment [20] and in experiment [17] was inactive.

As a reminder, the AC50 is the midpoint of the concentration-response curve, whichever way the signal moves. On to `Nc1ccc(O)c([N+](=O)[O-])c1`, for which the molecule was classed as inactive in experiment [1], in experiment [2], in [3], in experiment [4], in experiment [5] and in experiment [7]. Besides, the molecule was called inactive in experiment [8], in [9], in experiment [10], in [11], in experiment [12] and in [13]. The molecule was classed as inactive in experiment [14], in experiment [18], in [15], in experiment [16], in experiment [20] and in experiment [17]. In addition, the AC50 in experiment [6] was 13.9 µM (active).
